This is a sample that favours compounds with a hit; in the whole collection about 0.99% have one here.
AMA1-RON2 inh: qHTS for Inhibitors of AMA1-RON; Towards Development of Antimalarial Drug Lead: Primary Screen | Plasmodium falciparum AMA1 (3D7) - RON2 peptide interaction | AlphaScreen AMA1-biotinylated RON2 peptide binding | Potency, µM (titrated, usually from 58.2 µM), most hits filed as inhibitors | 360,000 tested, 0.2% active | AID 720542, 2013; active = well fitted curve in the direction sought with a large enough effect; inconclusive = small, poorly fitted or top-dose-only effect, or another doubt; inactive = no such curve, though single readings can be large; an effect the other way counts as inactive or inconclusive; note: nearly all actives have a fitted effect of over 45% in size
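AMA1 (3D7) with his tag at 25 nM final met compounds first, then biotinylated RON2 peptide at 25 nM; detection used donor plus acceptor beads, 10 µg/mL apiece, read by AlphaScreen after 30 min at room temperature.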
AmpC no deterg: qHTS Inhibitors of AmpC Beta-Lactamase (assay without detergent); P00811; AmpC nitrocefin hydrolysis, absorbance 480 nm, 0.0001% Triton; Potency, µM (top dose mostly 57.1 µM), actives largely listed as inhibitors; 330,000 tested, 0.52% active; AID 485341, 2010; active = well fitted curve in the direction sought with a large enough effect; inconclusive = small, poorly fitted or top-dose-only effect, or another doubt; inactive = no such curve, though single readings can be large; an effect the other way counts as inactive or inconclusive; note: nearly all actives have a fitted effect of over 20% in size
Target sequence (P00811 whole entry, looked up): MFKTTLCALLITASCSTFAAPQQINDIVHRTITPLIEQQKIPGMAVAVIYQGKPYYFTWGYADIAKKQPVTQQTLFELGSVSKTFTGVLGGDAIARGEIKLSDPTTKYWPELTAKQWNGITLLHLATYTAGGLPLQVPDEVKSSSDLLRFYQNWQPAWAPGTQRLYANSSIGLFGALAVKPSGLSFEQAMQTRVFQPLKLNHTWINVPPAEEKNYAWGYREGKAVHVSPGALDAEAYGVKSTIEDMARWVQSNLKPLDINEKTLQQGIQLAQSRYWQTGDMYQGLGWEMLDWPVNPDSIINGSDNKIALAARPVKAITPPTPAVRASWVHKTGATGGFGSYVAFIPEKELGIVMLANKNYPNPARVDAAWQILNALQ
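20 mM phosphate pH 7.0 + 0.01% (detergent screen) or 0.0001% Triton X-100; 5.3 nM AmpC reagent; cpd preinc 15 min RT; nitrocefin (800 uM stock) to start; A480 q20 s × 4 min; Activity was normalised to no-enzyme and no-compound control wells.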
NS1 inh: qHTS Assay for Inhibitors of Influenza NS1 Protein Function. Potency, µM (highest dose often 46.1 µM). 270,000 tested, 0.4% active; note: actives are rising curves; nearly all actives have a fitted effect of over 50% in size
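A cell-based growth assay was used: compounds that relieve NS1-induced slow growth of budding yeast raise OD600. Assay medium was yeast nitrogen base with ammonium sulphate and -URA supplement, pH 6.0, with 2% galactose.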
AmpC inh detg: qHTS Inhibitors of AmpC Beta-Lactamase (assay with detergent); Potency, µM (titrated, usually from 114 µM), usual class: inhibitors; 370,000 tested, 0.041% active; AmpC hydrolysis of nitrocefin, absorbance 480 nm, 0.01% Triton; P00811; active = well fitted curve in the direction sought with a large enough effect; inconclusive = small, poorly fitted or top-dose-only effect, or another doubt; inactive = no such curve, though single readings can be large; an effect the other way counts as inactive or inconclusive; note: nearly all actives have a fitted effect of over 25% in size
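20 mM phosphate pH 7.0 + 0.01% (detergent screen) or 0.0001% Triton X-100; 5.3 nM AmpC reagent; cpd preinc 15 min RT; nitrocefin (800 uM stock) to start; A480 q20 s × 4 min; Activity was normalised to no-enzyme and no-compound control wells.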
SARS PLP yeast: qHTS of Yeast-based Assay for SARS-CoV PLP; S. cerevisiae expressing SARS-CoV PLpro, growth rescue; Potency, µM (top dose mostly 32.9 µM), hits mostly activators; 330,000 tested, 0.19% active; note: nearly all actives have a fitted effect of over 55% in size
NS1 inh valid: Assay for Inhibitors of Influenza NS1 Protein Function: Hit Validation; shares compounds with NS1 inh; influenza NS1 function cell assay, 15-point titration; activity change, negative = inhibition, % at 32.9 µM; 1,400 tested, under 10 active; AID 492980, 2010
PR8 titer: Assay for Inhibitors of Influenza NS1 Protein Function: Influenza virus replication assay in MDCK cells infected with virus A/PR/8/34 | 95 tested, 30% active | AID 504647, 2011 | virus titer (log TCID50), log10 TCID50 at 5 µM | shares compounds with NS1 inh | MDCK infected influenza A/PR/8/34, virus titer TCID50; hits give low values; call rule not given here
A number is an active result; 0 = inactive; ? = inconclusive; - = no result given. Unless noted, calls come from the whole dose curve.

SMILES	AMA1-RON2 inh	AmpC no deterg	NS1 inh	AmpC inh detg	SARS PLP yeast	NS1 inh valid	others
COc1ccc(CCNC(=O)c2ccc3c(c2)N(Cc2ccc(C)cc2)CCS3)cc1OC	0	0	7.9µM	0	0	0
CC(=O)Nc1nonc1-c1nnc(SCC(=O)Nc2cc(C)cc(C)c2)n1-c1ccccc1	-	-	-	0	-	-
CCc1ccccc1NC(=O)CCn1cccn1	-	-	-	0	-	-
CC(/C=C/c1ccc(N(C)C)cc1)=N\N=C1\NC(=O)CC(C(=O)Nc2ccccc2)S1 (stereo not given)	0	0	7.9µM	0	0	0
Cn1cccc1C(=O)NC(=O)COC(=O)c1ccc(O)cc1	0	0	10µM	0	0	0
Cc1ccc2[nH]c(CSc3nnc(NC(=O)COc4ccc(F)cc4)s3)cc(=O)c2c1	-	-	-	0	-	-
Cc1ccc(-c2csc(N)n2)s1	0	0	?	?	0	0
Cc1ccc(NC(=O)NNC(=O)Cn2nc(-c3ccccc3)c(-c3ccccc3)c(C#N)c2=O)cc1	0	0	?	0	0	0
O=C(Nc1cccc(Cl)c1)C1CCN(S(=O)(=O)Cc2ccccc2)CC1	-	-	-	0	-	-
O=C1NC(=Nc2ccccc2)S/C1=C\C=C\c1ccco1	0	14µM	4.5µM	0	0	?
COCC(C)n1c(C)cc(C(=O)CSc2nc(C)c(C)c(C)n2)c1C (stereo not given)	0	0	?	0	0	0
COc1ccccc1Cn1c(SCC(=O)C(C)(C)C)nc2ccccc2c1=O	-	-	-	0	-	-
COc1cccc(C(=O)Nc2ncc3c(n2)CC(c2ccc(OC)cc2OC)CC3=O)c1 (stereo not given)	0	0	10µM	0	0	0
Cc1ccc(C)c(NC(=O)CSc2sc3c(O)cc(=O)[nH]c3c2C#N)c1	0	0	?	0	0	-
COc1ccc(-c2cc3nc(C)c(CCC(=O)Nc4ccc(F)cc4F)c(C)n3n2)c(OC)c1	-	-	-	0	-	-
COc1ccccc1N1CCN(/N=C\c2ccccc2)CC1	0	0	0	0	0	-
COc1cc(/C=C/C(=O)c2c(O)cc(C)oc2=O)cc(OC)c1O	0	0	0	0	0	-
CCc1cccc(C)c1NC(=O)Cn1c(NCCO)nc2ccccc21	0	0	0	0	0	-
Cc1cn(C)c(CC(=O)NCc2cccc(Cl)c2)c1C(=O)O	-	-	-	0	-	-
O=C(c1ccc2c(c1)OCO2)[C@@H]1[C@@H]2C(=O)N(C3CCCCC3)C(=O)[C@@H]2C2c3ccccc3C=CN21 (stereo not given in full)	0	0	13µM	0	0	0	PR8 titer=0
COc1ccc(/C=C(/NC(=O)c2ccccc2)C(=O)N2CCOCC2)cc1OC	0	0	?	0	0	0
O=C(Nc1ccc(-c2cn3cccnc3n2)cc1)c1cc(Br)ccc1Cl	-	-	-	0	-	-
CCc1ccc(NC(=O)Cn2c(=O)n(Cc3nc(C)no3)c(=O)c3cc4c(cc32)OCO4)cc1	-	-	-	0	-	-
O=C1CC(Nc2ccc(N3CCOCC3)cc2)C(=O)N1c1cccc(C(F)(F)F)c1 (stereo not given)	0	0	11µM	0	0	0
c1ccc(-c2nc3ccccc3[nH]2)nc1	0	0	4.5µM	0	0	?
SMILES	AMA1-RON2 inh	AmpC no deterg	NS1 inh	AmpC inh detg	SARS PLP yeast	NS1 inh valid	others
CCc1ccccc1NC(=O)Cn1nnc(-c2nc(-c3ccncc3)no2)c1N	-	-	-	0	-	-
Cn1cnnc1SCC(=O)Nc1ccccc1Sc1ccccc1	0	0	0.89µM	?	0	0
NC(N)=NS(=O)(=O)c1ccc(NC(=S)NC(=O)c2ccccc2)cc1	0	0	0	0	0	-
O=C(Nc1ccc(Cl)cc1)c1cc2c(-c3ccccc3)nn(-c3ccccc3)c2s1	-	-	-	0	-	-
C=CCN1CCc2cccc3c2C1Cc1ccc(O)c(O)c1-3 (stereo not given)	-	-	11µM	-	-	0
CCc1ccccc1NC(=S)/N=C(\N)Nc1nc(C)c2cc(C)ccc2n1	0	0	?	?	0	0
CC1CCC(C(C)C)C(OC(=O)CSc2nc(N)cc(=O)[nH]2)C1 (stereo not given)	0	0	8.9µM	0	0	0
CCc1ccc2oc(-c3cc(N)ccc3O)nc2c1	0	?	?	0	0	-
O=C1CCC(C(=O)N2CCCCCC2)CN1CCc1ccc(Cl)cc1 (stereo not given)	0	0	2µM	0	0	0
CC1=C(C(=O)N2CCCC(N3CCN(c4ccccc4C)CC3)C2)OCCO1 (stereo not given)	0	0	2.5µM	0	0	0
Cc1nc2c(c(=O)n1CCC1=CCCCC1)c1nc3ccccc3nc1n2/N=C/c1ccco1	0	0	10µM	0	0	0
COc1ccc(N2CCN(C(=O)c3ccc(NS(=O)(=O)c4ccccc4)cc3)CC2)cc1	0	0	13µM	0	0	0
O=S(=O)(c1ccccc1)c1cccc(S(=O)(=O)N2CCCCC2)c1	0	0	2µM	0	0	0
CCN(CC)c1ccc(NC(=O)C2CCN(c3nnc(-n4cccc4)s3)CC2)c(C)c1	-	-	-	0	-	-
Cc1ccc(S(=O)(=O)N(C)C)cc1-n1c(SCC(=O)Nc2ccc(F)cc2)nc2ccccc2c1=O	0	0	13µM	0	0	0
Cc1cc(C(=O)COC(=O)c2ccc(NC(=O)CC#N)cc2)c(C)n1CCc1ccc(F)cc1	0	0	-	0	0	-
COc1ccc(C2/C=C\CN(C(=O)C3CC3)CC(=O)N2Cc2ccc(F)cc2)cc1 (stereo not given)	0	0	?	0	0	-
CCC(CC)c1nnc(NC(=O)c2cccc(S(=O)(=O)N3CCc4ccccc43)c2)s1	0	0	8.9µM	?	0	0
Nc1nc(-c2ccccc2)c(CC(=O)O)s1	0	-	0	-	-	-
COc1ccc(-c2cc(C(=O)Nc3nc4c(C)cccc4s3)c3ccccc3n2)cc1OC	0	0	11µM	?	0	0
CCN(CC)C(=O)CSc1nc(O)cc(=O)n1-c1ccccc1OC	0	0	8.9µM	0	0	0
CC(C)c1ccc(C(=O)CC2(O)C(=O)N(CCc3ccccc3)c3ccc(Cl)cc32)cc1 (stereo not given)	-	-	-	0	-	-
Cc1ccc(-c2nc3sc(CCNS(=O)(=O)c4cc(F)ccc4F)c(C)n3n2)cc1	-	-	-	0	-	-

Compound activity from PubChem BioAssay.
